Assay [1] addresses Guanine nucleotide-binding protein G(i) subunit alpha-1 (Homo sapiens) (UniProt P63096). The experiment in a line: qHTS Assay for Inhibitors of RGS12 GoLoco Motif Activity (Green Fluorophore) (AID 879).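 Further: negative values mean loss of peptide binding seen as reduced polarization.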 An outline of the steps: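 A drop in FITC polarization marked displacement of the FITC-tagged RGS12 GoLoco peptide (10 nM) from Gαi1 (50 nM). Compounds were incubated 10 min at room temperature in Tris pH 7.5 buffer containing 150 mM NaCl, 0.1 mM GDP and 0.05% NP40; unlabeled peptide titration served as control.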

Assay [2] addresses Cytochrome P450 3A4 (Homo sapiens) (UniProt P08684). The assay can be described thus: qHTS Assay for Activators of Cytochrome P450 3A4 (AID 885). Further: nearly all actives have a fitted effect of over 65% in size. Further: potency means the concentration at half of the fitted maximal effect. An outline of the steps:
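Human CYP3A4 dealkylates Luciferin-PPXE to luciferin, which luciferase detection converts to light. Substrate was at its KM (25uM), buffer 200mM KPO4, reaction 60 min at RT.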

The nature of assay [3]: qHTS Assay for Identification of Small Molecule Agonists for Thrombopoietin (TPO) Signaling Pathway (AID 917). The gist of the method:
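Quantitative HTS for pathway activators: compounds were pin-transferred onto IL-3-starved Ba/F3 cells expressing human TPO receptor, TPO was added at its EC50 (26 pM final), and after 24 hrs at 37 C reporter luciferase was measured.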

The target in assay [4] is Pyruvate kinase (Leishmania mexicana) (UniProt Q27686). The assay can be described thus: qHTS Validation Assay for Inhibitors of Leishmania Mexicana Pyruvate Kinase (AID 945). An outline of the steps: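 The enzyme is a highly purified E451W mutant of LmPYK used at 0.2 nM. It converts 0.5 mM PEP and 0.1 mM ADP over 1 h at room temperature; product ATP is quantified by luciferase luminescence relative to DMSO controls.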
Chain of Pyruvate kinase (Leishmania mexicana) (Q27686 2-499 E452W): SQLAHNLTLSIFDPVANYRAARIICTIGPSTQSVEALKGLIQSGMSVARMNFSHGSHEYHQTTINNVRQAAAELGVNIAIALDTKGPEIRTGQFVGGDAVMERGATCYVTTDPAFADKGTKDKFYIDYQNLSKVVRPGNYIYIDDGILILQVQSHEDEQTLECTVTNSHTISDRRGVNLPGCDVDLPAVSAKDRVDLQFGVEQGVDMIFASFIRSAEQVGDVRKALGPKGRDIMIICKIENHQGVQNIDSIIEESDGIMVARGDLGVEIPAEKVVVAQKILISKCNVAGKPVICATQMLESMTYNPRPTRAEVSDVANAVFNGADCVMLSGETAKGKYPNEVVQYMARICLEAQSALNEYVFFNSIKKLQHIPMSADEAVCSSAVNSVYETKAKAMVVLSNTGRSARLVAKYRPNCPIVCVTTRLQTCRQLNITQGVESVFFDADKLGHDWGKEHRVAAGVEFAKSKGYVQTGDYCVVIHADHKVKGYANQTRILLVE

The target in assay [5] is Pyruvate kinase PKM (Homo sapiens) (UniProt P14618). The assay can be described thus: qHTS Assay for Activators of Human Muscle Pyruvate Kinase (AID 954; active means well fitted curve in the direction sought with a large enough effect, not every such curve was filed as active). An outline of the steps: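 Compound pinned into substrate mix (0.5 mM PEP, 0.1 mM ADP), then 0.1 nM PKM2 added; 1 h, RT. Stop/detection luciferase reagent added, luminescence read. Normalized to no-inhibition and no-enzyme or reference-inhibitor controls.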
Chain of Pyruvate kinase PKM (Homo sapiens) (P14618 whole entry, looked up): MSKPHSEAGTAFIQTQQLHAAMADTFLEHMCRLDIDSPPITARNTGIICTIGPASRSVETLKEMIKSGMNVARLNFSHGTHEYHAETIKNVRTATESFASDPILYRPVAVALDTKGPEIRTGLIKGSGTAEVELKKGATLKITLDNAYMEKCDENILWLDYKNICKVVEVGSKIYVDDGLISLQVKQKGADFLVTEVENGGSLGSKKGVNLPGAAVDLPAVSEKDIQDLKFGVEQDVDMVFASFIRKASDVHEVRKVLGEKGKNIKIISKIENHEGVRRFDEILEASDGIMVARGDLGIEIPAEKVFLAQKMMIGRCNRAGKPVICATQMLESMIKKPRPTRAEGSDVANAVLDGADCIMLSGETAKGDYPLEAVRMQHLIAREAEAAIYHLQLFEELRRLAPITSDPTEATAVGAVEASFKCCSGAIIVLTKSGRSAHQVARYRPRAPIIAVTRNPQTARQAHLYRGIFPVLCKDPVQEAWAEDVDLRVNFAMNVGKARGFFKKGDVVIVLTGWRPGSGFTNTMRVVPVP

The target in assay [6] is Alpha-galactosidase A (Homo sapiens) (UniProt P06280). The assay can be described thus: Counterscreen for Glucocerebrosidase Inhibitors: qHTS Assay for Human alpha-Galactosidase at pH 4.5 (AID 992). The gist of the method: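 Steps: enzyme (2 nM final), then compound across 0.7 nM to 77 uM, then 80 uM fluorogenic galactopyranoside substrate; incubate 20 min at room temperature; quench at pH 10; measure fluorescence at 365/440 nm.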
Chain of Alpha-galactosidase A (Homo sapiens) (P06280 whole entry, looked up): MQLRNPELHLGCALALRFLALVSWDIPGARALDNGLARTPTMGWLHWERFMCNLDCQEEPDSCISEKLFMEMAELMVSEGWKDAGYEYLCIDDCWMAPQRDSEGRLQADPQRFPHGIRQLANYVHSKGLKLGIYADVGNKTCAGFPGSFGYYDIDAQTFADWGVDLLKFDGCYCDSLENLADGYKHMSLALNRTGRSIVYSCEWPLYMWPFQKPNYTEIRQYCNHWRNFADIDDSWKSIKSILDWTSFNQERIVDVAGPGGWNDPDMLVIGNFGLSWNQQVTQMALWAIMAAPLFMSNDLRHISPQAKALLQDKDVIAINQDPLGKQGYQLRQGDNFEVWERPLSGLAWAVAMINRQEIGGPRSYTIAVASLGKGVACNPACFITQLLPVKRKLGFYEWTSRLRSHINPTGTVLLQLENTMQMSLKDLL

Assay [7] concerns the target alpha-glucosidase (Oryza sativa, rice) (UniProt Q653V4). The experiment in a line: Counterscreen for Glucocerebrosidase Inhibitors: qHTS Assay for Rice alpha-Glucosidase at pH 5.0 (AID 997). The gist of the method:
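Endpoint fluorogenic assay at pH 5.0: compounds (0.7 nM to 77 uM) titrated against 4 nM rice enzyme and 400 uM 4-MU-alpha-glucoside for 20 min at room temperature; NaOH/glycine stop, read ex 365/em 440 nm, Hill-fitted AC50.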

Assay [8] can be described thus: S16 Schwann cell PMP22 intronic element firefly luciferase assay (AID 624032). Further: nearly all actives have a fitted effect of over 30% in size. Further: potency means the concentration at half of the fitted maximal effect. An outline of the steps:
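Rat S16 Schwann cells stably carrying firefly luciferase driven by a PMP22 intronic element, in 10% FBS, treated 24 h at 37 C. ONE-Glo luminescence normalized to PTC124 control and DMSO (0%); curves classed by r2, magnitude and activity.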

For a further assay, the system named is ATS95. The experiment in a line: qHTS profiling for inhibitors of Plasmodium falciparum proliferation (AID 504749). Further: nearly all actives have a fitted effect of over 60% in size. Further: potency means the concentration at half of the fitted maximal effect. The following applies: P. falciparum in erythrocytes, SYBR Green DNA, 72 h; series mostly up to 12.8 µM. The gist of the method:
(§1)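 Each compound contacts P. falciparum-infected red blood cells for 72 h at 37 C; lysis buffer (Tris, EDTA, saponin, Triton X, SYBR Green I) is added and fluorescence measured next morning; values normalized to controls.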

In the next assay the test system is CP192. Described as above. Conditions: P. falciparum in erythrocytes, SYBR Green DNA, 72 h; series mostly up to 28.7 µM. An outline of the steps: as §1
In a further assay the test system is CP260. Described as above. The following applies: P. falciparum in erythrocytes, SYBR Green DNA, 72 h; series mostly up to 12.8 µM. The gist of the method:
as §1

The subject of a further assay is CP269. The description is as above. The following applies: P. falciparum in erythrocytes, SYBR Green DNA, 72 h; series mostly up to 12.8 µM. An outline of the steps: as §1
A further assay deals with CP315. Described as above. Conditions: P. falciparum in erythrocytes, SYBR Green DNA, 72 h; series mostly up to 12.8 µM. The gist of the method:
as §1

Another assay relates to DIV14. The description is as above. Conditions: P. falciparum in erythrocytes, SYBR Green DNA, 72 h; series mostly up to 12.8 µM. An outline of the steps:
as §1

The test system of a further assay is DIV17. Described as above. The following applies: P. falciparum in erythrocytes, SYBR Green DNA, 72 h; series mostly up to 12.8 µM. An outline of the steps:
as §1

The subject of the next assay is GB4. The assay is described as above. The following applies: P. falciparum in erythrocytes, SYBR Green DNA, 72 h; series mostly up to 12.8 µM. The gist of the method:
as §1

The subject of a further assay is P93_24. The assay is described as above. The following applies: P. falciparum in erythrocytes, SYBR Green DNA, 72 h; series mostly up to 12.8 µM. An outline of the steps:
as §1

A further assay relates to W2. The description is as above. Conditions: P. falciparum in erythrocytes, SYBR Green DNA, 72 h; series mostly up to 12.8 µM. The gist of the method: as §1
Another assay concerns CP266. The assay is described as above. The following applies: P. falciparum in erythrocytes, SYBR Green DNA, 72 h; series mostly up to 28.7 µM. An outline of the steps: as §1
Another assay has as its system CP297. The description is as above. Conditions: P. falciparum in erythrocytes, SYBR Green DNA, 72 h; series mostly up to 12.8 µM. The gist of the method:
as §1

Values joined by “and” are separate entries in the source; they are usually repeats but may differ in a detail not shown here. Equal entries are not always repeated. Inconclusive results are not listed. Active and inactive are the calls of the source. Unless noted, the call rests on the fitted dose curve; in most records, active means well fitted curve in the direction sought with a large enough effect; inconclusive means small, poorly fitted or top-dose-only effect, or another doubt; inactive means no such curve, though single readings can be large; an effect the other way counts as inactive or inconclusive.

Chain of Cytochrome P450 3A4 (Homo sapiens) (P08684 whole entry, looked up): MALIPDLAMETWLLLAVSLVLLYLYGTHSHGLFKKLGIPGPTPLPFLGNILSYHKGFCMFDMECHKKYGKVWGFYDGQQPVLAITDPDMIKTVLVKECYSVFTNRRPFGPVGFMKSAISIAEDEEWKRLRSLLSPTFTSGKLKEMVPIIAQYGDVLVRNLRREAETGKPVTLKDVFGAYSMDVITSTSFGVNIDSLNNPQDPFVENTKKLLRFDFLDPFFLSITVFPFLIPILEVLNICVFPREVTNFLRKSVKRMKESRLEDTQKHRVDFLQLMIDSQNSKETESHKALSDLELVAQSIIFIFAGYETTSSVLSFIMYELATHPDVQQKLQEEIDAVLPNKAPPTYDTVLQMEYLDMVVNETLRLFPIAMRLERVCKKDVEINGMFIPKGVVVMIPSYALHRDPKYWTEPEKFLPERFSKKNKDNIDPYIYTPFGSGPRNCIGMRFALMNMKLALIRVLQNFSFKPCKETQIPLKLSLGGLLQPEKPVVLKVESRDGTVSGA
Chain of Guanine nucleotide-binding protein G(i) subunit alpha-1 (Homo sapiens) (P63096 whole entry, looked up): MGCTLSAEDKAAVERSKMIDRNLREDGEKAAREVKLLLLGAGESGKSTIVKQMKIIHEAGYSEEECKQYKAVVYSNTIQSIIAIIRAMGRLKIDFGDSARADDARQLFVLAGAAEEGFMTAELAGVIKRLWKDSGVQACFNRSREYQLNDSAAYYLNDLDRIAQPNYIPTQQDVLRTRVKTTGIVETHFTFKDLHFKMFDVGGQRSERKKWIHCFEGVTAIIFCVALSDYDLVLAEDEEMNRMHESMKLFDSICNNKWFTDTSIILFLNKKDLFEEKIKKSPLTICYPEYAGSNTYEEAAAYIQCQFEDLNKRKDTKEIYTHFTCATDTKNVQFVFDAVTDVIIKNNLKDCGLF

Take `CC(=O)O[C@]1(C(C)=O)CC[C@@H]2[C@@H]3C=C(Cl)C4=CC(=O)[C@H]5C[C@@H]5[C@]4(C)[C@H]3CC[C@]21C`: the Potency entry in assay [1] is “inactive”. Besides, the Potency in assay [2] was 3.16 µM (active) and 10 µM (active). The compound was called inactive in assay [3], in [4], in assay [5], in assay [6] and in assay [7].

For the compound `CO[C@]1(NC(=O)CSCC#N)C(=O)N2C(C(=O)O)=C(CSc3nnnn3C)CS[C@H]21`, the Potency result (in assay [1]; in assay [8]; in the assay with ATS95; in the assay with CP192; in the assay with CP260; in the assay with CP269) was “inactive” each time. For the same compound, the Potency result in the assay on CP315, in the assay on DIV14, with DIV17, with GB4, in the assay on P93_24 and with W2 was “inactive” throughout. In addition, the compound was called inactive in assay [3], in assay [4], in [5], in assay [6] and in assay [7].

As for `CN(C)[C@@H]1C(=O)C(C(N)=O)=C(O)[C@]2(O)C(=O)C3=C(O)c4c(O)ccc(Cl)c4[C@H](O)[C@H]3C[C@@H]12`, the Potency result (in assay [1]; in [8]; in the assay on CP192; in the assay on CP266; with CP269; in the assay with CP297) was “inactive” each time. Further, the Potency entry in the assay on CP315, in the assay on DIV14 and with DIV17 was “inactive” in each case. Also, the outcome in [3], in assay [4], in [5], in assay [6] and in [7] was inactive. The Potency in the assay on W2 is 5.36 µM (active).

Turning to `C[C@H](NCCc1ccc(O)cc1)[C@@H](O)c1ccc(O)cc1`, the Potency entry (in assay [1]; with ATS95; in the assay with CP192; with CP266; with CP269; with CP297) was “inactive” throughout. The Potency result in the assay on CP315, in the assay on DIV14, in the assay on DIV17, with GB4, with P93_24 and with W2 was “inactive” throughout. Besides, the outcome in assay [3], in assay [4], in [5], in assay [6] and in assay [7] was inactive.

For the compound `c1ccc([C@@H]2CN3CCSC3=N2)cc1`, the Potency result in assay [1] is “inactive”. Moreover, the result in [3], in assay [4], in assay [5], in [6] and in [7] was inactive.

For the compound `C[C@@H](COc1ccccc1)N(CCCl)Cc1ccccc1`, the Potency entry in [1] was “inactive”. Also, the compound was called inactive in [3], in assay [4], in [6] and in [7].

As for `COc1cc(=O)n(C)c2c(OC[C@@H](O)C(C)(C)O)cccc12`, the Potency entry in assay [1] and in [2] was “inactive” each time. The compound was called inactive in [3], in assay [4], in assay [5], in assay [6] and in assay [7].

For the compound `CN1C(=O)CC[C@@H]1c1cccnc1`, the Potency entry in [1] and in [2] was “inactive” in each case. Moreover, the call in assay [4], in assay [5], in assay [6] and in assay [7] was inactive.

`O=C(C1CCCCC1)N1CC(=O)N2CCc3ccccc3[C@@H]2C1`: the Potency in assay [8] is 36.1 µM (active).

Regarding `O=C(c1ccccc1)c1ccc2n1CC[C@H]2C(=O)O`, the Potency entry (in assay [1]; in [8]; in the assay on ATS95; with CP192; with CP260; with CP269) was “inactive” throughout. For the same compound, the Potency entry in the assay on CP315, with DIV14, in the assay on DIV17, in the assay with GB4, in the assay on P93_24 and in the assay with W2 was “inactive” each time. Also, the compound was called inactive in assay [3], in assay [4], in assay [5], in assay [6] and in assay [7].

Take `CCCCCN(CCCCC)C(=O)[C@H](CCC(=O)O)NC(=O)c1ccc(Cl)c(Cl)c1`: the Potency entry in assay [1] was “inactive”. The result in assay [3], in assay [4], in assay [5], in [6] and in [7] was inactive.

With `Cc1cccc(C)c1OC[C@H](C)N`, the Potency entry in [1] was “inactive”. The result in assay [3], in [4], in [5], in assay [6] and in assay [7] was inactive.

As for `N[C@@H](CO)C(=O)NNCc1ccc(O)c(O)c1O`, the outcome in assay [4], in [5], in [6] and in [7] was inactive. For the same compound, the Potency entry (in assay [8]; in the assay with ATS95; in the assay with CP192; with CP260; in the assay on CP266; with CP269) was “inactive” each time. Moreover, the Potency entry in the assay with CP297, in the assay on CP315, in the assay on DIV14, with DIV17, with GB4 and in the assay with P93_24 was “inactive” each time.

Regarding `O[C@@](CCN1CCCCC1)(c1ccccc1)C1CCCCC1`, the Potency result in [1] and in assay [2] was “inactive” throughout. Besides, the compound was classed as inactive in [3], in assay [4], in assay [5], in assay [6] and in [7].

`CCCN[C@@H](C)C(=O)Nc1ccccc1C`: the Potency entry (in assay [1]; in assay [8]; in the assay with ATS95; in the assay with CP192; in the assay on CP260; in the assay on CP269) was “inactive” in each case. For the same compound, the Potency entry in the assay on CP297, with CP315, with DIV14, in the assay with DIV17, in the assay on GB4 and in the assay on P93_24 was “inactive” in each case. Further, the Potency entry in the assay with W2 is “inactive”. The compound was called inactive in assay [3], in [4], in assay [5], in assay [6] and in [7].

Consider `CC(=O)OCC1=C(C(=O)O)N2C(=O)[C@@H](NC(=O)Cc3cccs3)[C@@H]2SC1`, for which the Potency result in assay [1] and in assay [2] was “inactive” each time. The call in assay [3], in [4], in [5], in assay [6] and in assay [7] was inactive.

Turning to `CC[C@]1(C)CC(=O)NC1=O`, the Potency entry (in assay [1]; in assay [8]; in the assay with ATS95; in the assay on CP192; in the assay with CP260; with CP266) was “inactive” each time. For the same compound, the Potency entry with CP269, with CP297, in the assay with CP315, in the assay on DIV14, with DIV17 and with GB4 was “inactive” throughout. The Potency entry with P93_24 and with W2 was “inactive” each time. For the same compound, the outcome in assay [3], in [4], in assay [5], in assay [6] and in [7] was inactive.

As for `CN1Cc2c(N)cccc2[C@H](c2ccccc2)C1`, in [2], the Potency entry was “inactive”. In addition, the outcome in [3], in assay [4], in assay [5], in assay [6] and in [7] was inactive.

Regarding `C=CCc1ccccc1OC[C@H](O)CNC(C)C`, the Potency entry in [1] is “inactive”. Also, the call in assay [3], in assay [4], in [5], in assay [6] and in assay [7] was inactive.

As to `CC[C@H](NC(C)C)[C@H](O)c1ccc(O)c(O)c1`, the Potency entry (in [1]; in assay [2]; in the assay with ATS95; in the assay with CP192; with CP266; in the assay with CP269) was “inactive” each time. Also, the Potency result in the assay on CP297, with CP315 and in the assay on P93_24 was “inactive” in each case. Further, the compound was classed as inactive in assay [4], in assay [5], in assay [6] and in assay [7]. Further, the Potency in assay [8] was 11.4 µM (active).

Values taken from PubChem BioAssay (NCATS).
